# HEK cytotox: Cytotoxic Profiling in HEK 293 Cell Line of Diverse Libraries Using Quantitative High-Throughput Screening. HEK 293 viability, ATP luminescence (CellTiter-Glo), 48-72 h. Potency, µM (series often up to 115 µM), inactives show at the highest dose activity change, negative = cytotoxicity, hits mostly inhibitors. 94,000 tested, 6.6% active. AID 1345083, 2018; also: nearly all actives have a fitted effect of over 60% in size
#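 Viability of HEK 293 cells, plated at 250 cells/well, was judged by cellular ATP after compound treatment for 48 or 72 hr. Luminescence was imaged 10 min after CellTiter-Glo addition at room temperature.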
# NPR1 antag: Natriuretic polypeptide receptor (hNpr1) antagonism - Primary qHTS; 76,000 tested, 1.6% active; Potency, µM (doses to about 46.3 µM), for the others: at the top dose activity change, negative = inhibition, most hits filed as inhibitors; HEK293 hNpr1 GloSensor cGMP, ANP-stimulated luminescence; calls by dose curve; also: nearly all actives have a fitted effect of over 60% in size
#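 Compound pre-incubated 30 min at room temperature on GloSensor-loaded HEK293 cells stably carrying hNpr1 and the pGS-40F cGMP biosensor. Stimulation uses hNppA at 0.1 nM final; luminescence is taken at baseline and 20 min post-agonist.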
# NIH3T3 tox: Cytotoxic Profiling in NIH 3T3 Cell Line of Diverse Libraries Using Quantitative High-Throughput Screening | NIH 3T3 viability, CellTiter-Glo ATP luminescence, 48-72 h | Potency, µM (top dose mostly 96.7 µM), inactives show at the top dose activity change, negative = cytotoxicity, usual class: inhibitors | 94,000 tested, 4.3% active | AID 1345082, 2018; also: nearly all actives have a fitted effect of over 55% in size
#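 First NIH 3T3 cells are plated at 400 cells/well; next compound is pinned in; then plates incubate 48 or 72 hr at 37 °C; finally CellTiter-Glo is added and luminescence read after 10 min.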
# Luciferase inh: Firefly luciferase inhibition profiling of diverse chemical library using quantitative high-throughput screening; purified P. pyralis luciferase, luminescence, biochemical; Potency, µM (titrated, usually from 115 µM), most hits filed as inhibitors; 76,000 tested, 2.5% active; Luciferin 4-monooxygenase (Photinus pyralis), P08659; also: nearly all actives have a fitted effect of over 65% in size
# Target sequence (P08659 whole entry, looked up): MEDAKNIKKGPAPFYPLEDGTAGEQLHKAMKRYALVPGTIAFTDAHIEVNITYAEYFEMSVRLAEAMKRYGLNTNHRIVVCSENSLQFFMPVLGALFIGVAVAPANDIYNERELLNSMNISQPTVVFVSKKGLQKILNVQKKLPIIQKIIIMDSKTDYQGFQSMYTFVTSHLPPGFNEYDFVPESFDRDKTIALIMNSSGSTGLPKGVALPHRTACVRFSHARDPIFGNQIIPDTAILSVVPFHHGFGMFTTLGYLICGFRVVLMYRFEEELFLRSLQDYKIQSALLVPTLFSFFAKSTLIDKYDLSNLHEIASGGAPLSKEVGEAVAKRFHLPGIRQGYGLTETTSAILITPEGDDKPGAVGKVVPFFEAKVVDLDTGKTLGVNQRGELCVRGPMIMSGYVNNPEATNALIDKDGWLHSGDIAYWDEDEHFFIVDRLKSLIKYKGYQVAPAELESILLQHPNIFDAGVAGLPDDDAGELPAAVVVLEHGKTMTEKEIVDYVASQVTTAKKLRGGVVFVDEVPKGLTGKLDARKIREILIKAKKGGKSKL
#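 FLuc 10nM, D-luciferin 10uM, ATP 10uM, Mg acetate 10mM, Tris acetate pH 7.5, Tween/BSA; cpd qHTS; enzyme added last; CCD luminescence.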
# * hit, by the source's call; i = inactive; ? = inconclusive; . = no result given; ! = repeats disagree; [ ] = another dose, or the depositor's remark. An excerpt weighted towards active compounds, which were near 11% of everything screened. Unless noted, calls follow the shape of the dose curve; as a rule, active = well fitted curve in the direction sought with a large enough effect; inconclusive = small, poorly fitted or top-dose-only effect, or another doubt; inactive = no such curve, though single readings can be large; an effect the other way counts as inactive or inconclusive. % is scaled to controls: 0 for no effect and ±100 for the full control effect; potency is read from the fitted curve at half-maximal effect.
SMILES,HEK cytotox,NPR1 antag,NIH3T3 tox,Luciferase inh
O=C(NCc1cccnc1)c1nc(-c2ccc(F)cc2)c2ccccn12,?,-3%,?,i
O=C(Nc1nc2c(s1)CCCC2)C1CC(=O)N(c2n[nH]c3ccccc23)C1 (stereo not drawn),?,-17%,-24%,i
COc1ccc(CN2CC[C@@H](CO)N(C)c3nc(C)ccc3C2)cc1,?,-1%[70.6 µM],-20%[174 µM],i
O=C(NCC1CCN(c2cc(-c3ccc(F)cc3)[nH]n2)CC1)c1n[nH]c2c1CCCC2,40µM*,?,35µM*,?
CCS(=O)(=O)N1CCOCCNC(=O)[C@H]2CCCC[C@H]21,0%,1%,-2%,i
O=C(c1ccoc1)N1CCC(n2cc(-c3nc(-c4ccccc4)no3)nn2)CC1,?,-23%,?,?
Cc1cc(=O)n(CC(=O)N2CCc3ccccc32)c(N2CCc3ccccc3C2)n1,2%,2%,i,i
COc1ccc(CC(=O)NC2CCCN(Cc3ccc(-c4cncnc4)cc3)C2)cc1 (stereo not drawn),?,.,-29%,.
CC(C)Cc1cnc(C2CCCN(C(=O)OC(C)(C)C)C2)[nH]1 (stereo not drawn),?,.,89µM*,.
O=C1NC2(CCN(Cc3ccc(F)cc3)CC2)COc2ccccc21,63µM*,8%[70.6 µM],-22%[138 µM],i
Cn1ncc2c(C(=O)Nc3ccccc3F)cc(-c3ccccc3C(F)(F)F)nc21,-4%,.,2%,.
CN(C(=O)CN1C(=O)C(c2ccccc2)=NC12CCCCC2)c1ccccc1,?,-8%,-8%,i
Cc1ccc(-n2nc(C)c([C@@H]3C=C[C@@H](NS(=O)(=O)c4cccs4)C3)c2C)cc1Cl,45µM*,?,35µM*,?
COc1ccc(N2CCN(C(=O)C3CC(=O)N(c4n[nH]c5cccc(F)c45)C3)CC2)cc1 (stereo not drawn),40µM*,-15%,-14%,i
CC1(C(=O)NCC2CC2)CCc2cnc(Nc3ccccc3)nc21 (stereo not drawn),100µM*,-2%[70.6 µM],?,i
C[C@H]1[C@@H]2[C@@H](O)C([C@H](C)C(=O)NCc3cccnc3)CC[C@@]2(C)CC[C@@H]1NC(=O)c1ccc(C#N)cc1 (stereo partly drawn),-16%,9%,-7%,i
Cc1cccc(CN2CCNc3cc(-c4ccnc(C)c4)ncc3C2)c1,40µM*,-17%[70.6 µM],?,?
CCN(CCn1cccn1)C(=O)c1ccc(OC2CCN(C(=O)C3CC3)CC2)cc1,-5%,-3%,-4%,i
COc1ccc(C(=O)Nc2ccc([C@H]3OCC(=O)N(Cc4nccn4C)[C@@H]3CO)cc2)cc1,-18%,6%,-16%,40µM*
CCC1Oc2ccc(NS(=O)(=O)c3ccc(C)c(F)c3)cc2CN(Cc2ccc(OC)cc2)C1=O (stereo not drawn),?,-20%,25µM*,i
COCCCN(CCC(=O)NCCC(C)C)C(=O)c1cc(C)oc1C,?,0%,-3%,i
O=C(NC1CCCC1)N1CC(Oc2ccc(-c3nc(-c4ccccc4)no3)cc2)C1,?,0.32µM*,-21%,?
COc1ccc(CCC(=O)N(C)C2CCc3nnc(C)n3CC2)cc1OC (stereo not drawn),-4%,8%,-9%,i
COc1ccc(-c2ccc(C(=O)N3CCN([S+](=O)([O-])C(C)C)CC3)cc2)nn1,?,.,-30%,.
Cc1ccc(CN2CC[C@H](c3nc4ccc(C)cc4[nH]3)C2)cc1,?,-14%[70.6 µM],?,i
SMILES,HEK cytotox,NPR1 antag,NIH3T3 tox,Luciferase inh
O=C(Nc1ccccc1F)N1CCCC1c1nncn1-c1ccccc1 (stereo not drawn),-3%,0%,i,i
COc1ccc(C[C@H](NC(=O)C2=C[C@@H](NC(=O)Nc3ccc(C)cc3)[C@@H](O)[C@H](O)C2)C(N)=O)cc1,3%,5%,-2%,i
COc1ccc(CN2CCOc3ccc(C(=O)NCc4ccc(C)cc4)cc3C2)cc1OC,?,-13%,?,i
CNCc1ccc(OC(F)(F)F)cc1,i,.,i,.
COc1cccc(OCc2nc3c(n2Cc2ccccc2)C(=O)N(CCOc2ccccc2)CCN3)c1,32µM*,?,20µM*,i
COc1ccc(-c2cnc3n[nH]c(-c4ccccc4C)c3n2)cn1,32µM*,-9%[70.6 µM],?,i
COc1ccccc1CCC(=O)N1CCC(Cc2nc(-c3ccccc3)no2)CC1,?,?,?,i
O=C(NCc1ccccc1F)c1ccc2nc(-c3ccccn3)oc2c1,71µM*,.,?,.
CCN1c2cc(C(=O)Nc3ccc(OC)c(Cl)c3)ccc2C(=O)N2CCCCC21 (stereo not drawn),35µM*,-26%,22µM*,i
CCCCN1CCN(C(=O)c2cc3cn(C4CC4)cc3s2)CC1,-23%,-3%,-10%,i
CC(=O)N1CCN(c2nc(-c3c(C)noc3C)cc3cc(C(C)C)oc23)CC1,?,-2%[70.6 µM],50µM*,i
Cn1nc(C(=O)N2CCC[C@H](n3c(=O)n(CC4CC4)c4cccnc43)C2)c2ccccc21,32µM*,.,?,.
O=[S+]1([O-])NCC2(CCN(Cc3ccsc3)CC2)Nc2ccccc21,-1%,5%,-14%,i
CCC(=O)N1CCN(C(=O)Cc2ccc(C)c(C)c2)[C@H]2CS(=O)(=O)C[C@H]21,-11%,3%,-9%,i
COCCNC(=O)[C@H]1C[C@H](Oc2ccccc2)CN1Cc1cccnc1,i,2%,i,i
COC(=O)[C@@H]1Cc2c([nH]c3ccccc23)[C@H]2C[C@@H](NCCCn3ccnc3)C[C@@H](c3ccc(F)cc3)N21,25µM*,-2%,25µM*,i
CC(C)(C)CC(=O)N1CCC(O)(c2csc(CN3CCc4ccccc4C3)n2)CC1,71µM*,-21%[70.6 µM],?,i
CSCCNC(=O)C1CCCN1c1nccc(Nc2ccc(C)cc2)n1 (stereo not drawn),79µM*,.,-7%,.
CC(C)[C@H](NC(=O)Cn1nc2c(cc1=O)CCCCC2)C(=O)O,4%,5%,i,22µM*
COc1ccc(-c2ccc3ncn(-c4ccc(F)cc4F)c(=O)c3n2)cc1OC,?,0%[70.6 µM],?,i
COc1cccc(C2Cn3nnc(-c4nc(-c5ccc(Br)cc5)no4)c3CO2)c1 (stereo not drawn),-3%,-2%,?,i
Cc1nn(C)c(C)c1CN(Cc1cnc(N2CCCCC2)nc1)C1CC1,25µM*,13µM*,?,?
Cc1nn2c(c1-c1cccnc1N1CCOCC1)N(C(=O)Cc1ccc(Cl)cc1)CCC2,?,1%,?,i
COc1ncccc1-c1cnc2[nH]cc(CC(=O)Nc3cccnc3)c2c1,89µM*,?,?,i
CC(=O)c1ccc(NC(=O)Cn2c(N3CCc4ccccc4C3)nc(C)cc2=O)cc1,35µM*,-27%,28µM*,i
COc1ccc(CN2CCc3nc(N4CCN(C)CC4)[nH]c(=O)c3CC2)c(Cl)c1OC,-29%,2%,-27%,i
O=C(Nc1ccc(Cl)cc1)c1nc2c(o1)CCN(Cc1cnc[nH]1)CC2,?,?,?,71µM*
CC(=O)Nc1ccc(NC(=O)c2cc3c(n2C)CCN(Cc2ccccc2)C3)cc1,-13%,1%,-23%,i

# Screening results (PubChem BioAssay)
